# Inconclusive results are not listed. A number with no mark means an inactive call. Activity calls are given as the source filed them. Calls follow the shape of the dose curve; as a rule, active = well fitted cell-killing curve with a large enough effect in the repeat runs; inconclusive = weak or mixed curves, or effect the other way; inactive = flat fitted curve, though single readings scatter.
# Assay: cAMP Responsive Elements (CRE) small molecule antagonists, cell-based qHTS assay: qHTS cell viability counter screen (AID 2060913); also: nearly all actives have a fitted effect of over 40% in size
# Conditions: CRE-bla HEK293T viability, CellTiter-Glo luminescence, 5 h; series mostly up to 92.4 µM; viability change, negative = cytotoxic: at the top concentration
# Outline: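 HEK293T CRE-bla, 2,000 cells/well, 18 h preincubation; cpd in DMSO + NKH477 0.25 uM final, 3 h 37 C/5% CO2; LiveBLAzer 2 h RT, then CellTiter-Glo 30 min RT, luminescence.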
# % is scaled to controls: 0 for no effect and ±100 for the full control effect.
SMILES,"viability change, negative = cytotoxic",Potency
COc1ccc(N)c([N+](=O)[O-])c1,6.27%,
CC1=CC[C@@H]2C[C@H]1C2(C)C,-0.978% [at 18.9 µM],
CCCCCCc1ccc(-c2ccc(C#N)cc2)cc1,-2.49%,
CCCCCCCC/C=C\CCCCCCCC(=O)N(CCO)CCO,-9.58%,
CCCCCCCCCCCCOCCO,,inactive
CC(C)NC[C@@H](O)COc1cccc2ccccc12,-4.92% [at 42.5 µM],
CC1CCC(CO)CC1 (centres undefined),-2.49%,
BrC/C=C/CBr,15.6% [at 18.9 µM],
Cc1oc(-c2ccccc2)nc1CCC(=O)c1ccc(CC2SC(=O)NC2=O)cc1 (centres undefined),0.867% [at 42.5 µM],

# Assay: cAMP Responsive Elements (CRE) small molecule agonists, cell-based qHTS assay: qHTS cell viability counter screen (AID 2060914);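 also: viability read after 3 h of compound exposure; nearly all actives have a fitted effect of over 50% in size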
# Conditions: CRE-bla HEK293T viability, CellTiter-Glo luminescence, 5 h; series mostly up to 92.4 µM; activity change, negative = cytotoxicity: at the top concentration
# Outline: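 Cytotoxicity counter screen multiplexed with the CRE-bla reporter assay in HEK 293T cells: 3 h compound exposure at 37 °C, followed by CellTiter-Glo luminescence measured in the same wells.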
SMILES,Potency,"activity change, negative = cytotoxicity"
O=C(O)Cc1ccccc1Nc1c(Cl)cccc1Cl,inactive,
COc1ccc(N)c([N+](=O)[O-])c1,,6.67%
CC(=O)OC(C)OC(C)=O,,6.25%
O=C(O)c1ccc(C(=O)O)c(C(=O)O)c1,inactive,
FC(F)(F)C(F)(F)C(F)(F)C(F)(F)C(F)(F)C(F)(F)C(F)(F)C(F)(F)C(F)(F)C(F)(F)F,,-0.902% [at 8.39 µM]
CC1=CC[C@@H]2C[C@H]1C2(C)C,,-0.0766% [at 18.9 µM]
CCCCCCCCCCCCCCCCN,,-1.17% [at 42.5 µM]
CCCCCCc1ccc(-c2ccc(C#N)cc2)cc1,,-11.3%
N#CCC(=O)O,inactive,
CCCCCCCC/C=C\CCCCCCCC(=O)N(CCO)CCO,,-5.73%
CC/C=C\C/C=C\C/C=C\CCCCCCCC(=O)O,inactive,
C=C(C)C(=O)NCCCN(C)C,,-0.08%
CCN(CC)c1ccc(C=O)c(O)c1,,19.5%
CCCCCCCCCCCCOCCO,inactive,
COCCCN,inactive,
CC(C)NC[C@@H](O)COc1cccc2ccccc12,,-0.0115% [at 42.5 µM]
Fc1ccccc1[C@@H](F)COC1CCC(Nc2ncnc3[nH]ncc23)CC1 (some centres undefined),,-28.2%
CC(O)Cn1cnc2c1c(=O)n(C)c(=O)n2C (centres undefined),,3.2% [at 42.5 µM]
C[C@@H](O[C@H]1OCCN(Cc2n[nH]c(=O)[nH]2)[C@H]1c1ccc(F)cc1)c1cc(C(F)(F)F)cc(C(F)(F)F)c1,,-13.6% [at 42.5 µM]
CCC(=O)OCc1ccc(OC)cc1,,-2.28%

SMILES,Potency,"activity change, negative = cytotoxicity"
Cc1c(C(=O)c2c[nH]n(C)c2=O)ccc(S(C)(=O)=O)c1C1=NOCC1,,-7.22% [at 42.5 µM]
CCCCCC=O,inactive,
CCC1C(=O)OCC1Cc1cncn1C (centres undefined),,14.6% [at 42.5 µM]
CCCNCC(O)COc1ccccc1C(=O)CCc1ccccc1 (centres undefined),,-6.14% [at 42.5 µM]
CC(=O)OC/C=C/c1ccccc1,,13%
CCCCC1CCC(O)CC1 (centres undefined),,-0.326%
CN(C)C(=O)NC1(c2ccccc2)CCN(CC[C@@]2(c3ccc(F)c(F)c3)CN(C(=O)c3ccccc3)CCO2)CC1,,22%
CC1CCC(CO)CC1 (centres undefined),,4.89%
BrC/C=C/CBr,,3.61% [at 18.9 µM]
Cc1oc(-c2ccccc2)nc1CCC(=O)c1ccc(CC2SC(=O)NC2=O)cc1 (centres undefined),,-3.74% [at 42.5 µM]
CN1C(C)(C)CC(O)CC1(C)C,,2.12%
C[C@@H]1CCN(C(=O)[C@H](CCCN=C(N)N)NS(=O)(=O)c2cccc3c2NC[C@H](C)C3)[C@@H](C(=O)O)C1,,-0.703% [at 42.5 µM]
COc1ccnc(CS(=O)c2nc3cc(OC(F)F)ccc3[nH]2)c1OC (centres undefined),,-3.03%
NC(=O)C(c1ccccc1)(c1ccccc1)[C@@H]1CCN(CCc2ccc3c(c2)CCO3)C1,,2.21% [at 42.5 µM]
CCCN(CCC)C(=O)C(CCC(=O)OCCCN1CCN(CCOC(=O)Cc2c(C)n(C(=O)c3ccc(Cl)cc3)c3ccc(OC)cc23)CC1)NC(=O)c1ccccc1 (centres undefined),,7.01% [at 42.5 µM]
CC(C)CCCC(C)N (centres undefined),,0.317% [at 42.5 µM]
CN1N=C(C(N)=O)CCC1=O,,3.85% [at 42.5 µM]
COc1ccccc1OC(=O)Oc1ccccc1OC,,2.33% [at 42.5 µM]
O=Cc1ccccc1S(=O)(=O)O,,0.595%
O=C(O)Cc1ccc(CCNS(=O)(=O)c2ccc(Cl)cc2)cc1,,-28.7% [at 42.5 µM]
